{"source": "ChEMBL document CHEMBL4888484", "about": "“Replenishing the malaria drug discovery pipeline: Screening and hit evaluation of the MMV Hit Generation Library 1 (HGL1) against asexual blood stage Plasmodium falciparum ,using a nano luciferase reporter read-out” (2022)", "note": "In all, about 4,800 compounds went through this assay and about 410 (8.5%) showed an effect of 50% or more. The sample as a whole holds a higher share of strong results than the screen did.", "data": [{"system": "Plasmodium falciparum", "assay": "Confirmatory screen in NF54 pLDH assay, in single point, at 2uM, 72h", "type": "functional, Erythrocyte", "conditions": "timepoint 72 hour", "units": {"% Inhibition": "%"}, "values": [{"smiles": "O=C1CN(S(=O)(=O)c2ccc(C(F)(F)F)cc2)C2(CCCCC2)CN1CC1CC1", "% Inhibition": -14}, {"smiles": "CCOc1ccc(CNC(=O)c2sccc2NC(=O)c2cnccn2)cc1", "% Inhibition": -15}, {"smiles": "Cn1ccnc(N[C@@H](COc2ccccc2F)c2ccccc2)c1=O", "% Inhibition": 3}, {"smiles": "COc1ccnc(CN2CCC[C@H](c3nc(-c4ccccc4)c[nH]3)C2)c1OC", "% Inhibition": 82}, {"smiles": "COc1ccc(CCNc2nc(-c3ccc(OC)cc3F)c3c(N)n(-c4ccc(Cl)cc4)nc3n2)cc1", "% Inhibition": 40}, {"smiles": "O=C(Nc1c(S(=O)(=O)c2ccccc2)c2nc3ccccc3nc2n1CCc1ccccc1)c1ccc(Cl)cc1", "% Inhibition": 96}, {"smiles": "C[C@@H](CNc1ncc(C(=O)N2CCOCC2)cc1Cl)c1nncn1C", "% Inhibition": -9}, {"smiles": "Cc1nnc(NC(c2cnc3ccccc3c2)[C@H]2C[C@@H](O)C2)s1", "note": "(stereo partly drawn)", "% Inhibition": 12}, {"smiles": "Cc1cc(C)cc(NC(=O)Cc2nc(C)c(C(=O)NCc3ccccc3)s2)c1", "% Inhibition": 5}, {"smiles": "O=C(Nc1ncc(Cc2ccc(Cl)c(C(F)(F)F)c2)s1)c1ccc2nnsc2c1", "% Inhibition": 10}, {"smiles": "NC(=NCCOc1ccc(Br)cc1)N1CCOCC1", "% Inhibition": 8}, {"smiles": "O=c1[nH]c2ccccc2nc1-c1cc(Br)ccc1NS(=O)(=O)c1cccc2nsnc12", "% Inhibition": 3}, {"smiles": "CCCn1nnc(N(C(=O)c2cc(Br)cc(C)c2OC)C(=O)c2cc(Br)cc(C)c2OC)n1", "% Inhibition": 0}, {"smiles": "Cc1cc2n(n1)C(C(F)(F)F)CCN2C(=O)C(C)N1C(=O)C2CCCCC2C1=O", "note": "(stereo not drawn)", "% Inhibition": 4}, {"smiles": "O=S(=O)(Nc1cccc2cccnc12)c1cccs1", "% Inhibition": 64}, {"smiles": "COc1cc([C@H]2CC(=O)Nc3c2cnn3C)ccc1OCc1ccccc1", "% Inhibition": -8}, {"smiles": "Cn1c(=O)c2c(-c3ccc(Cl)cc3)n(-c3cccc4cccc(N)c34)cc2n(C)c1=O", "% Inhibition": 91}, {"smiles": "CCN(CC)c1nc(-c2ccccc2)c(C#N)c(N)c1C#N", "% Inhibition": 12}, {"smiles": "CC[C@H]1Cn2c(C(=O)NC3CCCC3)cc3c(Cl)ccc(c32)O1", "% Inhibition": -11}, {"smiles": "O=C(Nc1cccc(OCCn2cncn2)c1)[C@@H]1CCCc2ccccc21", "% Inhibition": -19}, {"smiles": "O=C(C1CCC1)N1CCC[C@H]1c1nc(C2CCOCC2)no1", "% Inhibition": 12}, {"smiles": "CC1CCC(N2CC(C(=O)N(C3CC3)C(C)C(C)C)CC2=O)CC1", "note": "(stereo not drawn)", "% Inhibition": 1}, {"smiles": "Fc1cnc(OC2Cc3ccccc3C2)nc1", "% Inhibition": 57}, {"smiles": "Cc1ccc(NC(=O)c2c(C)nc3sc(C(=O)NCc4ccccc4)c(N)c3c2-c2ccccc2Cl)c(C)c1", "% Inhibition": 87}, {"smiles": "Cc1c(N2CCC(C(=O)NC[C@H]3CCCO3)CC2)c(=O)n(CC(C)C)c(=O)n1-c1ccccc1", "% Inhibition": 4}, {"smiles": "O=S(=O)(c1ccc2nncn2c1)N(Cc1cccc(Cl)c1)c1ccccc1", "% Inhibition": 9}, {"smiles": "O=C(NC1CCCCCC1)c1cn(CC2(O)CCN(Cc3ccccc3)CC2)nn1", "% Inhibition": 15}, {"smiles": "C=CCNC(=O)CCC(=O)NCc1ccco1", "% Inhibition": 13}, {"smiles": "Cn1c(-c2ccc(Br)cc2)c[n+](CC(=O)c2ccc(Br)cc2)c1N", "% Inhibition": -4}, {"smiles": "Cc1cc(C)cc([C@@H](O)CNC(=O)NCC(C)(C)c2ccncc2)c1", "% Inhibition": 3}, {"smiles": "c1ccc(CC2CCN(c3[nH]cnc4ncnc3-4)CC2)cc1", "% Inhibition": 11}, {"smiles": "O=C(c1cnc2ccccc2n1)N1CCCC1", "% Inhibition": -1}, {"smiles": "CCC(C(=O)Nc1cc(C)on1)(C(F)(F)F)C(F)(F)F", "% Inhibition": 9}, {"smiles": "c1ccc(N2CCN(C3CCN(Cc4ccncc4)CC3)CC2)cc1", "% Inhibition": -2}, {"smiles": "C[C@H]1C(=O)N(C)C[C@@H](CNS(=O)(=O)c2ccccc2)N1Cc1cccnc1", "% Inhibition": 9}, {"smiles": "Fc1ccccc1N1CCN(C2CCN(Cc3c[nH]c4ccccc34)CC2)CC1", "% Inhibition": 33}, {"smiles": "O=C(Cn1nc(C2CC2)nc1C1CC1)N1CCOCC1", "% Inhibition": 11}, {"smiles": "Brc1ccc2c(c1)C1CCCCC1N2", "note": "(stereo not drawn)", "% Inhibition": 9}, {"smiles": "COc1ccc(N(C)S(=O)(=O)c2ccsc2-c2nc(-c3cccnc3)no2)cc1Cl", "% Inhibition": -2}, {"smiles": "Cn1ccc(NC(=O)c2cccc3ccccc23)n1", "% Inhibition": 4}, {"smiles": "CC(C)c1nc(CN(C)[C@@H](C)C(=O)Nc2nccs2)cs1", "% Inhibition": 23}, {"smiles": "COC[C@H](NCCc1cc(F)cc2c1OCOC2)C1CC1", "% Inhibition": 82}, {"smiles": "COc1ccccc1CNC(=O)c1cnn2c3c(cnc12)CCCC3", "% Inhibition": -2}, {"smiles": "CN1CCCN(c2ccnc3ccsc23)CC1", "% Inhibition": 39}, {"smiles": "Cc1cc(Br)ccc1CN(C)S(C)(=O)=O", "% Inhibition": -4}, {"smiles": "CO[C@@H](CNc1nc(C)c(S(N)(=O)=O)s1)c1ccc(F)cc1", "% Inhibition": -17}, {"smiles": "CC[C@@](C)(C(=O)NC1CCCC1)N(Cc1ccco1)C(=O)c1ccc2c(c1)OCO2", "% Inhibition": -9}, {"smiles": "C(=C\\c1cc(/C=C/c2ccccc2)n2nnnc2n1)/c1ccccc1", "% Inhibition": 5}, {"smiles": "c1ccc(-c2noc(-c3ccc(NC4CCCCC4)nn3)n2)cc1", "% Inhibition": 60}, {"smiles": "CCC(=O)Nc1nc2c(OC)cc(NS(=O)(=O)c3c(C)noc3C)cc2s1", "% Inhibition": 10}, {"smiles": "C[C@H](O)CNCc1ccc(Cl)cc1Cl", "% Inhibition": 1}, {"smiles": "CN(C)c1cc(C(=O)N2CCOC3CCCCC32)ccn1", "note": "(stereo not drawn)", "% Inhibition": 3}, {"smiles": "CCc1c(NC(=O)[C@@H](C)C2CC2)nnn1CCc1ccc(OC)cc1", "% Inhibition": 12}, {"smiles": "N#CC(c1ccc(Cl)cc1)N1N=C(c2ccccc2)CC1c1ccccc1", "note": "(stereo not drawn)", "% Inhibition": 10}, {"smiles": "CC(C)(c1ccc(F)cc1)C1(NC(=O)CCc2nccs2)CC1", "% Inhibition": -12}, {"smiles": "CCC1(CC)CCC(NC(=O)[C@@H]2CCCCC(=O)N2)CC1", "% Inhibition": -14}, {"smiles": "Cc1cccc(C(=O)Nc2ccc(N3CCCCCC3)cc2C(=O)O)c1", "% Inhibition": -10}, {"smiles": "CCc1c[nH]c(CNC(=O)C2(C(=O)NC3CC3)CCC2)n1", "% Inhibition": 7}, {"smiles": "Cc1cc(-c2cncc(CN3CCCCC3)c2)ccc1F", "% Inhibition": 8}, {"smiles": "CN(Cc1nnc2n1CCC2)C(=O)Cc1cccs1", "% Inhibition": 9}, {"smiles": "Cn1cc(C(=O)c2nc(-c3ccccc3Cl)no2)cn1", "% Inhibition": -5}, {"smiles": "O=C(NC[C@H]1CCS(=O)(=O)C1)c1ccc2[nH]c3c(c2c1)CCCC3", "% Inhibition": -6}, {"smiles": "CN1C(=O)N(c2cc(Cl)cc(Cl)c2)C(=O)[C@]12CN(c1ccc(C(=O)O)cn1)C[C@H]2c1ccc(C#N)cc1", "% Inhibition": 15}]}]}
